Experimental data published in PubChem BioAssay (NCI).
The panel holds about 79,000 compounds, 15% with a hit somewhere; the sample as a whole holds those more often. No stated cut-off is given here; in the data, active means growth inhibition above about 70%; inactive means the rest.

Assays:
[1] = NCI Yeast Anticancer Drug Screen. Data for the rad50 strain (AID 155);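 further: 0% = growth of vehicle-only cultures of the same strain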; details: S. cerevisiae rad50 strain growth inhibition; at 50.0 µM; active compounds read high
Outline: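 Cells are treated with compound, grown, and their growth is then scored against vehicle-only cultures of the same repair-deficient yeast strain.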

[2] = NCI Yeast Anticancer Drug Screen. Data for the mec2-1 strain (AID 157); details: S. cerevisiae mec2-1 strain, at 50.0 µM, active compounds read high
Outline: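 Test agents were screened against the mec2-1 yeast strain, with defined DNA repair or cell cycle alteration. Growth was scored as inhibition against vehicle-only controls.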

[3] = NCI Yeast Anticancer Drug Screen. Data for the sgs1 mgt1 strain (AID 161);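 further: 0% = growth of cultures given vehicle only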; details: S. cerevisiae sgs1 mgt1 strain, at 50.0 µM, active compounds read high
Outline: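 Inhibition of yeast growth, normalised to vehicle-treated controls, is reported for a strain bearing genetic alterations in DNA damage repair.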

[4] = NCI Yeast Anticancer Drug Screen. Data for the cln2 rad14 strain (AID 165);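 further: 0% = growth equal to vehicle treated cultures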; details: S. cerevisiae cln2 rad14 strain, at 50.0 µM, active compounds read high
Outline: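 Growth of compound-exposed yeast (cln2 rad14 genotype) measured and expressed as inhibition relative to vehicle.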

[5] = NCI Yeast Anticancer Drug Screen. Data for the bub3 strain (AID 167); details: S. cerevisiae bub3 mutant strain, at 50.0 µM, active compounds read high
Outline: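 Part of a panel of yeast mutants defective in DNA damage repair or cell cycle regulation. Each strain is grown with compound, and inhibition is calculated relative to solvent-treated cultures.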

[6] = NCI Yeast Anticancer Drug Screen. Data for the mlh1 rad18 strain (AID 175); details: S. cerevisiae mlh1 rad18 strain growth inhibition; at 50.0 µM; active compounds read high
Outline: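 In this whole-cell yeast screen, a strain with altered DNA damage repair is challenged with compound, and its growth is measured against matched vehicle-treated controls.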

Measured: growth inhibition

Nc1ccc2c(c1)-c1ccccc1C2O (stereo unspecified)
inactive: [1] -1.2% | [2] -19.1% | [3] -37.8% | [4] -60.9% | [5] -17.1% | [6] -16.4%

C=CCCCCCCCCCO
inactive: [1] -9.2% | [2] -11% | [3] -1.9% | [4] 10.8% | [5] -18.4% | [6] -1.8%

CC1=C(C#N)C(C#N)(C#N)C(NN(C)C)C1 (stereo unspecified)
inactive: [1] 8.3% | [2] 20.9% | [3] 1.5% | [4] -8.6% | [5] -15.9% | [6] -40%

C#CCNC(=O)NC(CCCCNC(=O)OCc1ccccc1)C(=O)OCc1ccccc1 (stereo unspecified)
inactive: [1] -7.05% | [2] 2.9% | [3] -10.8% | [4] 10.3% | [5] 3.55% | [6] -4.8%

O=c1c2c([nH]c3c1ccc1[nH]c4c(c(=O)c13)CCCC4)CCCC2
inactive: [1] -18.9% | [2] -0.75% | [3] -12.6% | [4] -13.6% | [5] -8.5% | [6] -2.3%

CC(C)(C)OC(=O)NCCCCC(NC(=O)OC(C)(C)C)C(=O)O (stereo unspecified)
inactive: [1] 3.65% | [2] 8.55% | [3] 9.7% | [4] 2.8% | [5] 5.95% | [6] -8.65%

CN(C)B(B(N(C)C)N(C)C)N(C)C
inactive: [1] 13.7% | [2] 17.4% | [3] 35.6% | [4] 22.4% | [5] 13.8% | [6] 34.8%

C=C1CC(CCCCCCC2CC(=C)C(=O)O2)OC1=O (stereo unspecified)
inactive: [1] 11.2% | [2] 1.05% | [3] -0.35% | [4] 2.3% | [5] 25.4% | [6] -25.9%

Cc1cc(N2CCCCC2)nc2ccc(Cc3ccc4nc(N5CCCCC5)cc(C)c4c3)cc12
inactive: [1] 48.7% | [2] -7.05% | [3] -27.9% | [4] -16.4% | [5] -47.4% | [6] 27.5%

COC(=O)c1ccccc1C(=O)c1ccccc1
inactive: [1] -2.5% | [2] 9.2% | [3] 3.8% | [4] -4.75% | [5] -5.95% | [6] 8.4%

CSc1cccc(N=C(C#N)C2=C(O)c3ccccc3C2=O)c1
inactive: [1] 21.1% | [2] 1.85% | [3] 9.65% | [4] 38.6% | [5] 21.5% | [6] 24.4%

CCCCOS(=O)(=O)c1ccc([N+](C)(C)C)cc1
inactive: [1] 3.9% | [2] 1.75% | [3] -10.6% | [4] 12.2% | [5] 0.6% | [6] -7%

COC(=O)C(=O)C(C(=O)C(=O)Nc1ccc([N+](=O)[O-])cc1)c1nc2ccccc2[nH]c1=O (stereo unspecified)
inactive: [1] 10.1% | [2] -5.95% | [3] 19.5% | [4] 15.4% | [5] 11.7% | [6] 29.5%

O=C1C(Cl)=C(Nc2ccc([N+](=O)[O-])cc2)C(=O)c2ccccc21
inactive: [1] 6.6% | [2] 2.55% | [3] 4.6% | [4] -40% | [5] -0.7% | [6] 5.5%

Cc1cccc(N2CCN(S(C)(=O)=O)CC2)c1
inactive: [1] 16.6% | [2] 6.85% | [3] 0.3% | [4] 18.4% | [5] 6.75% | [6] 5%

Cc1[nH]c(=O)c2oc3cc4ccccc4cc3c2c1C(=O)O
inactive: [1] -14.6% | [2] -29.9% | [3] -24.1% | [4] -44.1% | [5] -30.7% | [6] -19.1%

COc1cc(OC)c(OC(=O)CCl)c(OC)c1
inactive: [1] -3.85% | [2] 1.3% | [3] 3.2% | [4] 1.7% | [5] 11.2% | [6] 17.4%

Cc1ncnc(N)c1N
inactive: [1] 18.3% | [2] 14.2% | [3] 8.95% | [4] 26.1% | [5] 18.1% | [6] 2.8%

CC1(C)OC2OC(C3COS(=O)O3)C(Cl)C2O1 (stereo unspecified)
inactive: [1] -2% | [2] 2.45% | [3] -1.4% | [4] -48.8% | [5] -0.7% | [6] 8.6%

C1CCC2(CC1)CCCN2
inactive: [1] 7.15% | [2] 3.35% | [3] 1.4% | [4] -3.5% | [5] -1.75% | [6] 6.35%

CCOC(=O)c1c(N)sc2c1C(C(=O)OCC)CC2 (stereo unspecified)
inactive: [1] -8.95% | [2] 7.1% | [3] -8.05% | [4] -0.8% | [5] 14.8% | [6] 19.9%

CCOC(=O)c1[nH]c(COC(C)=O)c2c1CCCCCCCCCC2
inactive: [1] -6.1% | [2] -9.75% | [3] 6.05% | [4] 41.2% | [5] 5% | [6] -12.3%

COc1ccc(Nc2ccnc3cc(Cl)ccc23)cc1CCN
inactive: [1] 4.65% | [2] 8.85% | [3] 24% | [4] 10.6% | [5] -5.9% | [6] -5.8%

C=C1CN(C(=O)NCCCl)C1
inactive: [1] 10.6% | [2] 17.4% | [3] 4.15% | [4] -11.3% | [5] 4.1% | [6] -7.8%

CS(=O)(=O)CC1=Nc2nnc(CCCCCCCc3nnc4n3C(=O)C(CS(C)(=O)=O)=N4)n2C1=O
inactive: [1] -17% | [2] 5.1% | [3] 5.55% | [4] -12.1% | [5] -5.15% | [6] -7.95%

Cc1[nH]c(=O)[nH]c(=O)c1/C=C/C(=O)NC(CO)CSC(C)C (stereo unspecified)
inactive: [1] -2% | [2] 27.1% | [3] -7.75% | [4] -3.9% | [5] 8.4% | [6] 9.55%

CCN(CC)c1ccc(/C=N\NC(=S)N/N=C/c2ccc(N(CC)CC)cc2)cc1
inactive: [1] -2.3% | [2] 0.85% | [3] 7.9% | [4] 33% | [5] -0.95% | [6] -1.1%

COC(=O)OC/C=C\COC(=O)OC
inactive: [1] 5.8% | [2] -4.05% | [3] -13.6% | [4] -11.4% | [5] 4.55% | [6] 13.6%

O=C1CC2CCCCC2CC1c1ccc(OCc2ccccc2)c(OCc2ccccc2)c1 (stereo unspecified)
inactive: [1] -6.7% | [2] -0.25% | [3] 23.6% | [4] 9.1% | [5] -3.55% | [6] -13.7%

CC/C(CC(=O)CCC(=O)Nc1ccccc1[N+](=O)[O-])=N/NC(=O)C[n+]1ccccc1
inactive: [1] -1.8% | [2] 6.9% | [3] -56.1% | [4] 16.4% | [5] -1.35% | [6] -12.7%

CC1(C)C([N+](C)(C)C)CS1(=O)=O (stereo unspecified)
inactive: [1] 1.9% | [2] -18.9% | [3] -13.8% | [4] -11.1% | [5] 9.65% | [6] -6.45%

COc1ccc2c(c1)C1(C)CCCC(C)(CN=C=O)C1CC2 (stereo unspecified)
inactive: [1] 3.55% | [2] 14.4% | [3] -4.75% | [4] 4.8% | [5] -11.9% | [6] -1.95%

CCOC(=O)CCC1(C(=O)OCC)CCCCC1=O (stereo unspecified)
inactive: [1] -16.9% | [2] -20.4% | [3] -48.5% | [4] -16.9% | [5] -25.4% | [6] -23.1%

CCN(CC)CC1(CC)COC(c2ccccc2)(c2ccccc2)OC1
inactive: [1] -3.3% | [2] -21.4% | [3] -18.6% | [4] -26.3% | [5] -14.2% | [6] -34.5%

O=C(O)c1c(Br)c(Br)c(Br)c(Br)c1C(=O)Nc1ccccc1C(F)(F)F
inactive: [1] -8.55% | [2] -11.4% | [3] -2.65% | [4] -2.75% | [5] 8.05% | [6] -12.2%

COc1cc([N+](=O)[O-])cc(C=O)c1O
inactive: [1] 6.8% | [2] 28.4% | [3] 0.7% | [4] -67.5% | [5] -38.8% | [6] 11.7%

CC(Br)CCc1ccccc1Br (stereo unspecified)
inactive: [1] 3.95% | [2] -8.9% | [3] -2.95% | [4] -39.5% | [5] 19.9% | [6] 10.7%

Cc1cccc(N/N=C2\CCSc3ccccc32)c1
inactive: [1] 17.9% | [2] 8.45% | [3] 3.35% | [4] 5.95% | [5] 3.75% | [6] 4%

O=C(c1ccccc1)C1C(c2ccccc2)SC(c2ccccc2)CC1(O)c1ccccc1 (stereo unspecified)
inactive: [1] 24.1% | [2] 1.8% | [3] 11.5% | [4] 16.9% | [5] -3.45% | [6] 13.3%

Cc1ccc2c(CC(=O)O)cc(=O)oc2c1
inactive: [1] 7.35% | [2] -6.35% | [3] -7.95% | [4] 0.9% | [5] -0.3% | [6] -9.35%

Cc1ccc(C(=O)C(O)c2ccc(C)cc2)cc1 (stereo unspecified)
inactive: [1] 35.6% | [2] -34.6% | [3] 4.95% | [4] -24.1% | [5] 0.55% | [6] -7.05%

Nc1cc2c(cc1[N+](=O)[O-])-c1cccc(F)c1C2
inactive: [1] 63.6% | [2] 7.65% | [3] 0.65% | [4] 10.8% | [5] -9.15% | [6] 33%

COc1ccc(/C=C2\Oc3cc(OC(C)=O)ccc3C2=O)cc1
inactive: [1] -66.9% | [2] -44.6% | [3] -15.2% | [4] 12.2% | [5] -14.6% | [6] -21.8%

CS(=O)(=O)OCC1COCC1COS(C)(=O)=O (stereo unspecified)
inactive: [1] 26.8% | [2] -6.3% | [3] 8.75% | [4] -11.8% | [5] -14.1% | [6] 16.6%

C1CSCCSCCSCCSC1
inactive: [1] -8.05% | [2] -24.4% | [3] -13.7% | [4] -18.3% | [5] 31.9% | [6] -25.4%

CCCC1OC(c2ccccc2)OCC1CC (stereo unspecified)
inactive: [1] 6.45% | [2] 20.2% | [3] -12.7% | [4] -36.9% | [5] 15.8% | [6] 9.05%
